The panel holds about 83,000 compounds, 20% with a hit somewhere; the sample as a whole holds those more often.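 Single-concentration screen, 48 h exposure, 96-well plates. Endpoint: percent growth. Below 10 = active.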 Unmarked numbers belong to inactive results. Activity calls are given as the source filed them.

One assay relates to HS 578T breast. Nature of the assay: NCI-60 one-dose screen, 48 h (100 = growth as untreated, 0 = no growth, -100 = all killed). The conditions noted are these: 10 µM unless noted.
Turning to `COC(=O)c1ccc2[nH]c(O)c(C(=Nc3ccc(N(C)C(=O)CN4CCN(C)CC4)cc3)c3ccc([N+](=O)[O-])cc3)c2c1`, the growth is 27.6%. As to `O=C1OC(c2ccc(-c3ccccc3)cc2)=C/C1=C/c1c2ccccc2cc2ccccc12`, the growth was 89.8%. As to `O=C(O)c1ccc(-c2nn(-c3ccc(C(=O)O)cc3)cc2CNc2ccc(Br)cc2)cc1`, the growth was 107%. For `O=C(N/N=C\c1ccc(-c2ccc(Br)cc2)o1)c1cc2oc(-c3cccc(C(F)(F)F)c3)cc2[nH]1`, the growth was 81.1%. `COC(=O)c1ccc2[nH]c(O)c(C(=Nc3ccc(N(C)C(=O)CN4CCN(C)CC4)cc3)c3ccc(N)cc3)c2c1`: the growth is 45.2%.

Regarding `COC(=O)c1ccc(C(=Nc2ccc(N(C)C(=O)CN3CCN(C)CC3)cc2)c2c(O)[nH]c3ccc(C(=O)OC)cc23)cc1`, the growth is 8.61% (active). Regarding `Cc1ccc(C(C)C)c(OCc2ccc(C(=O)N/N=C/c3cccc(O)c3O)cc2)c1`, the growth is 76.8%. Turning to `O=C1Nc2c(c(=O)n(-c3ccccc3)c3ccccc23)C(c2ccc(Cl)cc2)N1` (stereo unspecified), the growth was 70.2%.

As to `O=c1c2c(c3ccccc3n1-c1ccccc1)NC(=S)NC2c1ccccc1` (stereo unspecified), the growth was 105%.

On to `COC(=O)c1ccc2[nH]c(O)c(C(=Nc3ccc(N(C)C(=O)CN4CCN(C)CC4)cc3)c3ccc(CCO)cc3)c2c1`, for which the growth is 23.9%.

With `CCCCn1c(Cc2ccc(OC)cc2)nc2cc(OC)c(OC)cc2c1=O`, the growth was 94.5%. `Cc1[nH]n(C(=S)Nc2nc3cc(Cl)c(F)cc3s2)c(=O)c1N=Nc1ccc(F)c(Cl)c1`: the growth is 85%. `Clc1ccc(N/N=C(\c2ccccc2)c2ccccn2)nc1`: the growth is 34.1%. For the compound `c1ccc(Nc2ncc3c(n2)-c2cccn2CC3)cc1`, the growth is 91.6%. Turning to `C=CCC(CCC(CC=C)C(=O)OCC)C(=O)OCC` (stereo unspecified), the growth was 107%. For `O=[N+]([O-])c1ccc(-c2ncc(-c3ccc(O)cc3O)[nH]2)cc1`, the growth is 70.9%. In the case of `CC(=O)OC1/C=C\CC/C=C\C1` (stereo unspecified), the growth was 101%. As to `CCN(CC)CCCNc1c2ccc(Cl)cc2nc2ccc(OC)cc12`, the growth is 34.1%. Turning to `COc1cc(-c2nn(-c3ccc(NC(=O)Nc4cc(C(F)(F)F)cc(C(F)(F)F)c4)cc3)cc2-c2ccncc2)ccc1Cl`, the growth was -34% (active).

As to `CC(=O)Nc1nc(C)c(C(=O)NN)s1`, the growth was 86%. Turning to `CC/C(=N\Nc1nc2ccccc2n1C)c1ccccn1`, the growth was 48.4%. For the compound `CC(=O)OCC1O[C@@H](OC(C)=O)[C@@H](NC(=O)NS(=O)(=O)c2ccccc2)C(OC(C)=O)[C@@H]1OC(C)=O` (stereo partly specified), the growth was 109%. As for `Cc1nc2c(nnn2-c2ccccc2)c2nc(-c3ccccc3)oc(=O)c12`, the growth was 107%. For `CCc1ccc(C(=Nc2ccc(N(C)C(=O)CN3CCN(C)CC3)cc2)c2c(O)[nH]c3ccc(C(=O)OC)cc23)cc1`, the growth was -48.7% (active). For `C=C[C@]1(C)C=C2C(=O)[C@@]3(O)OC[C@@]4(CCCC(C)(C)C43O)C2(O)C(O)C1` (stereo partly specified), the growth is 90.3%.

Take `CCOC(=O)c1c2c(cn1Cc1ccccc1)-c1oncc1CC2`: the growth was 91.9%.

The test system of the next assay is NCI/ADR-RES ovarian. The description is as above. The conditions noted are these: 10 µM unless noted.
Take `O=C(Nc1ccc(-n2cc(-c3ccncc3)c(-c3ccc(Cl)c(O)c3)n2)cc1)c1cc(C(F)(F)F)cc(C(F)(F)F)c1`: the growth was 72.9%. Consider `COc1ccc(C2CC(=O)c3c(O)cc(OC4OC(COC5OC(C)C(O)C(O)C5O)C(O)C(O)C4O)cc3O2)cc1O` (stereo unspecified), for which the growth was 109%.

Take `O=C(NCCNCCO)c1cc([N+](=O)[O-])cc([N+](=O)[O-])c1O`: the growth is 107%. Take `O=Nc1ccc(O)c2ccccc12`: the growth was -0.605% (active). Same read-out and setting: to `CC(=O)N1CCN(CCNC(=O)n2cc(-c3ccncc3)c(-c3ccc(O)c(Cl)c3)n2)CC1` belongs 107%. In the case of `NC(=O)c1c(Nc2ccccc2)nn2cc(-c3nc4ccccc4s3)c(N)nc12`, the growth was 98.9%. For the compound `CC(O)CN(CCO)CCN(CCO)CC(C)O` (stereo unspecified), the growth is 112%. In the case of `COC(=O)c1ccc2[nH]c(O)c(C(=Nc3ccc(N(C)C(=O)CN4CCN(C)CC4)cc3)c3ccc(OC)cc3)c2c1`, the growth is 101%. In the case of `c1ccc(C(=NNc2nc3ccccc3o2)c2ccccn2)nc1`, the growth was -3.58% (active). Consider `COC(=O)C(Cc1cnc[nH]1)N1CC(=O)N2[C@@H](c3ccccc3)SC[C@H]2C1=O` (stereo partly specified), for which the growth was 107%.

Consider `COC(=O)c1ccc2[nH]c(O)c(C(=Nc3ccc(N(C)C(=O)CN4CCN(C)CC4)cc3)c3ccc4c(c3)OCO4)c2c1`, for which the growth is 104%.

In the case of `Cc1ccc(NCc2cn(-c3ccc(C(=O)O)cc3)nc2-c2ccc(C(=O)O)cc2)cc1`, the growth was 102%. In the case of `O=C(c1ccccc1)c1ccccc1-c1ccccc1`, the growth was -23.7% (active). In the case of `CCCCCCC(C(=O)OCC)(C(=O)OCC)C1CCCCCC1`, the growth was 106%. Still for that read-out and setting: to `COC(=O)c1ccc2[nH]c(O)c(C(=Nc3ccc(N(C)C(=O)CN4CCN(C)CC4)cc3)c3ccc([N+](=O)[O-])cc3)c2c1` belongs 104%; to `O=C1OC(c2ccc(-c3ccccc3)cc2)=C/C1=C/c1c2ccccc2cc2ccccc12`, 96.5%. On the same count and under the same terms, next, `O=C(O)c1ccc(-c2nn(-c3ccc(C(=O)O)cc3)cc2CNc2ccc(Br)cc2)cc1`: 112%.

Consider `O=C(N/N=C\c1ccc(-c2ccc(Br)cc2)o1)c1cc2oc(-c3cccc(C(F)(F)F)c3)cc2[nH]1`, for which the growth is 96%. As for `COC(=O)c1ccc2[nH]c(O)c(C(=Nc3ccc(N(C)C(=O)CN4CCN(C)CC4)cc3)c3ccc(N)cc3)c2c1`, the growth was 113%. On the same count and under the same terms, to `COC(=O)c1ccc(C(=Nc2ccc(N(C)C(=O)CN3CCN(C)CC3)cc2)c2c(O)[nH]c3ccc(C(=O)OC)cc23)cc1` belongs 107%; to `Cc1ccc(C(C)C)c(OCc2ccc(C(=O)N/N=C/c3cccc(O)c3O)cc2)c1`, 1.46% (active); to `O=C1Nc2c(c(=O)n(-c3ccccc3)c3ccccc23)C(c2ccc(Cl)cc2)N1` (stereo unspecified), 99.7%. As for `O=c1c2c(c3ccccc3n1-c1ccccc1)NC(=S)NC2c1ccccc1` (stereo unspecified), the growth is 109%.

With `COC(=O)c1ccc2[nH]c(O)c(C(=Nc3ccc(N(C)C(=O)CN4CCN(C)CC4)cc3)c3ccc(CCO)cc3)c2c1`, the growth is 104%. Turning to `CCCCn1c(Cc2ccc(OC)cc2)nc2cc(OC)c(OC)cc2c1=O`, the growth was 72.5%. Regarding `Cc1[nH]n(C(=S)Nc2nc3cc(Cl)c(F)cc3s2)c(=O)c1N=Nc1ccc(F)c(Cl)c1`, the growth was 103%. Same read-out and setting: next, `Clc1ccc(N/N=C(\c2ccccc2)c2ccccn2)nc1`: -12.9% (active); `c1ccc(Nc2ncc3c(n2)-c2cccn2CC3)cc1`: 98.7%. Take `C=CCC(CCC(CC=C)C(=O)OCC)C(=O)OCC` (stereo unspecified): the growth was 109%. Consider `O=[N+]([O-])c1ccc(-c2ncc(-c3ccc(O)cc3O)[nH]2)cc1`, for which the growth is 115%. Turning to `CC(=O)OC1/C=C\CC/C=C\C1` (stereo unspecified), the growth is 122%. With `CCN(CC)CCCNc1c2ccc(Cl)cc2nc2ccc(OC)cc12`, the growth is 0.48% (active). As for `COc1cc(-c2nn(-c3ccc(NC(=O)Nc4cc(C(F)(F)F)cc(C(F)(F)F)c4)cc3)cc2-c2ccncc2)ccc1Cl`, the growth was 3.86% (active).

Consider `CC(=O)Nc1nc(C)c(C(=O)NN)s1`, for which the growth was 98.6%. The same measure, in the same setting: next, `CC/C(=N\Nc1nc2ccccc2n1C)c1ccccn1`: -5.99% (active); `CC(=O)OCC1O[C@@H](OC(C)=O)[C@@H](NC(=O)NS(=O)(=O)c2ccccc2)C(OC(C)=O)[C@@H]1OC(C)=O` (stereo partly specified): 113%; `Cc1nc2c(nnn2-c2ccccc2)c2nc(-c3ccccc3)oc(=O)c12`: 112%. Still for that read-out and setting: to `CCc1ccc(C(=Nc2ccc(N(C)C(=O)CN3CCN(C)CC3)cc2)c2c(O)[nH]c3ccc(C(=O)OC)cc23)cc1` belongs 10.5%; to `C=C[C@]1(C)C=C2C(=O)[C@@]3(O)OC[C@@]4(CCCC(C)(C)C43O)C2(O)C(O)C1` (stereo partly specified), 60.9%; to `CCOC(=O)c1c2c(cn1Cc1ccccc1)-c1oncc1CC2`, 98.3%.
